About 83,000 compounds went through this panel and 20% of them were active in at least one assay; those are over-represented in the sample as a whole.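 Interpretation: 100, growth as untreated; towards 0, rising growth inhibition; 0, no net growth; 0 to -100, cell death. Compounds scoring below 10 were considered active.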 Active and inactive are the calls of the source.
Legend:
Experiment in all cases: NCI-60 one-dose screen, 48 h (100 = growth as untreated, 0 = no growth, -100 = all killed)
Conditions in all cases: 10 µM unless noted
NCI-H23 lung = system: NCI-H23 lung
NCI-H226 lung = system: NCI-H226 lung
NCI-H322M lung = system: NCI-H322M lung
HOP-62 NSCLC = system: HOP-62 NSCLC
NCI-H460 lung = system: NCI-H460 lung
HOP-92 NSCLC = system: HOP-92 NSCLC
NCI-H522 lung = system: NCI-H522 lung
A549/ATCC NSCLC = system: A549/ATCC NSCLC
786-0 renal = system: 786-0 renal
COLO 205 colon = system: COLO 205 colon
DU-145 prostate = system: DU-145 prostate
K-562 leukemia = system: K-562 leukemia
MALME-3M melanoma = system: MALME-3M melanoma
MDA-MB-231 breast = system: MDA-MB-231 breast
RXF 393 renal = system: RXF 393 renal
SF-268 CNS = system: SF-268 CNS
SF-295 CNS = system: SF-295 CNS
SF-539 CNS = system: SF-539 CNS
UACC-257 melanoma = system: UACC-257 melanoma
M14 melanoma = system: M14 melanoma

Measured: growth

CC(C)(C)CC(C)(C)NC(=O)Nc1ncccc1OCc1ccccc1
inactive: NCI-H23 lung 86.4% | NCI-H226 lung 91.6% | NCI-H322M lung 86.3% | HOP-62 NSCLC 97.1% | NCI-H460 lung 106% | HOP-92 NSCLC 87.7% | NCI-H522 lung 70.7% | A549/ATCC NSCLC 89.8% | 786-0 renal 98.5% | COLO 205 colon 105% | DU-145 prostate 97.1% | K-562 leukemia 89.3% | MALME-3M melanoma 91.8% | MDA-MB-231 breast 96.9% | RXF 393 renal 116% | SF-268 CNS 93.1% | SF-295 CNS 88.3% | SF-539 CNS 102% | UACC-257 melanoma 85.8% | M14 melanoma 103%

O=C(CN1C(=O)NC2NC(=O)NC21)N/N=C/c1ccccc1[N+](=O)[O-] (stereo not given)
inactive: NCI-H23 lung 106% | NCI-H226 lung 87.6% | NCI-H322M lung 106% | HOP-62 NSCLC 103% | NCI-H460 lung 108% | HOP-92 NSCLC 115% | NCI-H522 lung 96.5% | A549/ATCC NSCLC 110% | 786-0 renal 101% | COLO 205 colon 120% | DU-145 prostate 113% | K-562 leukemia 104% | MALME-3M melanoma 107% | MDA-MB-231 breast 114% | RXF 393 renal 118% | SF-268 CNS 107% | SF-295 CNS 105% | SF-539 CNS 95.2% | UACC-257 melanoma 116% | M14 melanoma 102%

O=C(Nc1cccc(-c2ccc(Cl)c(C(F)(F)F)c2)c1)C1CCN(Cc2cccc3cccnc23)CC1
active: NCI-H460 lung -87.2% | NCI-H522 lung -53% | A549/ATCC NSCLC -30.8% | COLO 205 colon -72.2% | K-562 leukemia -6.99% | MALME-3M melanoma -75.6% | MDA-MB-231 breast -24.1% | RXF 393 renal 8.93% | SF-295 CNS -43.9% | SF-539 CNS -88.7% | M14 melanoma -68.5%
inactive: NCI-H23 lung 48.2% | NCI-H226 lung 45.9% | NCI-H322M lung 35.5% | HOP-62 NSCLC 62.3% | HOP-92 NSCLC 30.2% | 786-0 renal 31.9% | DU-145 prostate 10.8% | SF-268 CNS 40.1% | UACC-257 melanoma 19.8%

COc1ccc(C(=O)C/C(=C\c2ccc(Cl)cc2)C(=O)NCc2ccccc2)cc1
inactive: NCI-H23 lung 90.6% | NCI-H226 lung 73.4% | NCI-H322M lung 84.5% | HOP-62 NSCLC 82.6% | NCI-H460 lung 74.4% | HOP-92 NSCLC 86.2% | NCI-H522 lung 60.7% | A549/ATCC NSCLC 84.7% | 786-0 renal 99.2% | COLO 205 colon 108% | DU-145 prostate 103% | K-562 leukemia 62.4% | MALME-3M melanoma 79.8% | MDA-MB-231 breast 81.3% | RXF 393 renal 91.6% | SF-268 CNS 86.3% | SF-295 CNS 101% | SF-539 CNS 94.4% | UACC-257 melanoma 70.7% | M14 melanoma 94.8%

CCN(CC)Cc1cc(C=C2C(=O)NC(=S)NC2=O)cc(OC)c1O
inactive: NCI-H23 lung 98.1% | NCI-H226 lung 107% | NCI-H322M lung 103% | HOP-62 NSCLC 106% | NCI-H460 lung 104% | HOP-92 NSCLC 104% | NCI-H522 lung 104% | A549/ATCC NSCLC 109% | 786-0 renal 104% | COLO 205 colon 117% | DU-145 prostate 111% | K-562 leukemia 117% | MALME-3M melanoma 111% | MDA-MB-231 breast 103% | RXF 393 renal 115% | SF-268 CNS 101% | SF-295 CNS 102% | SF-539 CNS 101% | UACC-257 melanoma 106% | M14 melanoma 108%

COc1ccc(C(=O)Nc2cccc(-c3cc(=O)c4c(OC)c(OC)c(OC)cc4o3)c2)cc1
active: HOP-92 NSCLC 6.67%
inactive: NCI-H23 lung 57.5% | NCI-H226 lung 69.9% | NCI-H322M lung 55.1% | HOP-62 NSCLC 72.5% | NCI-H460 lung 42.1% | NCI-H522 lung 44.5% | A549/ATCC NSCLC 64.7% | 786-0 renal 55% | COLO 205 colon 73.1% | DU-145 prostate 56.5% | K-562 leukemia 20.6% | MALME-3M melanoma 53.4% | MDA-MB-231 breast 57.2% | RXF 393 renal 53.6% | SF-268 CNS 58.4% | SF-295 CNS 59.6% | SF-539 CNS 66.3% | UACC-257 melanoma 105% | M14 melanoma 68%

O=C1NC(=O)C(Cc2ccc(OCc3ccc(-c4ccc(Cl)cc4Cl)cc3)cc2)S1 (stereo not given)
inactive: NCI-H23 lung 46.9% | NCI-H226 lung 74.5% | NCI-H322M lung 90.8% | HOP-62 NSCLC 66.4% | NCI-H460 lung 58.5% | HOP-92 NSCLC 53.7% | NCI-H522 lung 26.8% | A549/ATCC NSCLC 39.4% | 786-0 renal 63.8% | COLO 205 colon 90.4% | DU-145 prostate 78.9% | K-562 leukemia 23.5% | MALME-3M melanoma 49.9% | MDA-MB-231 breast 71% | RXF 393 renal 76.1% | SF-268 CNS 51.8% | SF-295 CNS 45% | SF-539 CNS 56.2% | UACC-257 melanoma 55.7% | M14 melanoma 47.5%

COc1cc(/C=C2/C=C(c3ccccc3)N(CCc3ccc(S(N)(=O)=O)cc3)C2=O)cc(OC)c1OC
inactive: NCI-H23 lung 103% | NCI-H226 lung 94.6% | NCI-H322M lung 100% | HOP-62 NSCLC 94% | NCI-H460 lung 105% | HOP-92 NSCLC 41.9% | NCI-H522 lung 81.3% | A549/ATCC NSCLC 86.4% | 786-0 renal 85.5% | COLO 205 colon 108% | DU-145 prostate 109% | K-562 leukemia 93.6% | MALME-3M melanoma 84.2% | MDA-MB-231 breast 96.8% | RXF 393 renal 96.1% | SF-268 CNS 107% | SF-295 CNS 99.2% | SF-539 CNS 101% | UACC-257 melanoma 84% | M14 melanoma 89.8%

Cc1cccc(/C=C2\CN(C(=O)OC(C)(C)C)C/C(=C\c3cccc(C)c3)C2=O)c1
active: K-562 leukemia 5.44%
inactive: NCI-H23 lung 92.7% | NCI-H226 lung 99.6% | NCI-H322M lung 95.8% | HOP-62 NSCLC 96.9% | NCI-H460 lung 110% | HOP-92 NSCLC 87.3% | NCI-H522 lung 63.8% | A549/ATCC NSCLC 97.4% | 786-0 renal 94.6% | COLO 205 colon 115% | DU-145 prostate 106% | MALME-3M melanoma 90.6% | MDA-MB-231 breast 98.8% | RXF 393 renal 128% | SF-268 CNS 94.1% | SF-295 CNS 101% | SF-539 CNS 104% | UACC-257 melanoma 94.7% | M14 melanoma 90.5%

COc1ccc(/C=C(\C#N)n2nnc3cc(F)c(F)cc32)cc1
active: K-562 leukemia 8.72% | M14 melanoma 6.43%
inactive: NCI-H23 lung 74.7% | NCI-H226 lung 101% | NCI-H322M lung 72.6% | HOP-62 NSCLC 49.6% | NCI-H460 lung 87.8% | HOP-92 NSCLC 72.3% | NCI-H522 lung 12.7% | A549/ATCC NSCLC 51.7% | 786-0 renal 60.8% | COLO 205 colon 38.2% | DU-145 prostate 47.6% | MALME-3M melanoma 45.6% | MDA-MB-231 breast 64.9% | RXF 393 renal 85.8% | SF-268 CNS 68.6% | SF-295 CNS 72.3% | SF-539 CNS 44.5% | UACC-257 melanoma 81.9%

Fc1cnccc1C1CC(c2ccc(N3CCNCC3)cc2)=NN1 (stereo not given)
inactive: NCI-H23 lung 83.8% | NCI-H226 lung 82.9% | NCI-H322M lung 89.3% | HOP-62 NSCLC 83.2% | NCI-H460 lung 94.9% | HOP-92 NSCLC 72.4% | NCI-H522 lung 81.9% | A549/ATCC NSCLC 76.2% | 786-0 renal 111% | COLO 205 colon 95.7% | DU-145 prostate 107% | K-562 leukemia 77.9% | MALME-3M melanoma 93.4% | MDA-MB-231 breast 84.6% | RXF 393 renal 105% | SF-268 CNS 107% | SF-295 CNS 98% | SF-539 CNS 104% | UACC-257 melanoma 83.1% | M14 melanoma 95.9%

O=S(=O)(NCCCNc1nccc(-c2c(-c3ccc(F)c(O)c3)nc3sccn23)n1)c1ccccc1
active: MALME-3M melanoma 0.08%
inactive: NCI-H23 lung 58.3% | NCI-H226 lung 97.7% | NCI-H322M lung 87.7% | HOP-62 NSCLC 89.1% | NCI-H460 lung 62.2% | HOP-92 NSCLC 55.4% | NCI-H522 lung 52.1% | A549/ATCC NSCLC 63.8% | 786-0 renal 87.2% | COLO 205 colon 30.4% | DU-145 prostate 69% | K-562 leukemia 37.6% | MDA-MB-231 breast 47.2% | RXF 393 renal 26.4% | SF-268 CNS 74.4% | SF-295 CNS 92.6% | SF-539 CNS 88.2% | UACC-257 melanoma 19.6% | M14 melanoma 12.6%

O=C(O)c1ccc(-n2cc(/C=N/Nc3ccccc3)c(-c3ccc(F)cc3F)n2)cc1
inactive: NCI-H23 lung 71.5% | NCI-H226 lung 84.2% | NCI-H322M lung 62.1% | HOP-62 NSCLC 40.2% | NCI-H460 lung 55.3% | HOP-92 NSCLC 83.5% | NCI-H522 lung 26.6% | A549/ATCC NSCLC 60% | 786-0 renal 71.5% | COLO 205 colon 108% | DU-145 prostate 49.2% | K-562 leukemia 18.6% | MALME-3M melanoma 70.4% | MDA-MB-231 breast 41% | RXF 393 renal 92.9% | SF-268 CNS 45.8% | SF-295 CNS 77.2% | SF-539 CNS 75.3% | UACC-257 melanoma 114% | M14 melanoma 41.8%

O=C(OC(CO)C(=O)NC12CC3CC(CC(C3)C1)C2)c1ccc(Cl)cc1 (stereo not given)
inactive: NCI-H23 lung 105% | NCI-H226 lung 92.4% | NCI-H322M lung 102% | HOP-62 NSCLC 103% | NCI-H460 lung 107% | HOP-92 NSCLC 87.2% | NCI-H522 lung 99.3% | A549/ATCC NSCLC 97.2% | 786-0 renal 101% | COLO 205 colon 110% | DU-145 prostate 103% | K-562 leukemia 95.5% | MALME-3M melanoma 104% | MDA-MB-231 breast 105% | RXF 393 renal 103% | SF-268 CNS 104% | SF-295 CNS 100% | SF-539 CNS 96% | UACC-257 melanoma 100% | M14 melanoma 97.6%

C=CCc1c(O)c(C(=O)/C=C/c2ccccc2)c(OC)c2ccoc12
inactive: NCI-H23 lung 53.4% | NCI-H226 lung 21.9% | NCI-H322M lung 61.9% | HOP-62 NSCLC 88% | NCI-H460 lung 16.8% | HOP-92 NSCLC 47.3% | NCI-H522 lung 37.9% | A549/ATCC NSCLC 44.7% | 786-0 renal 71.3% | COLO 205 colon 59.5% | DU-145 prostate 63.2% | K-562 leukemia 46.8% | MALME-3M melanoma 79.4% | MDA-MB-231 breast 47.6% | SF-268 CNS 43% | SF-295 CNS 34.5% | SF-539 CNS 24.8% | UACC-257 melanoma 40.6% | M14 melanoma 59.3%
active: RXF 393 renal 7.33%

— PubChem BioAssay (NCI)
